Reference: PubChem BioAssay (EPA / NIEHS)
Activity calls are given as the source filed them. The calls were made as follows: active = hit-call score of the fitted dose curve at least 0.9, where 1 is the maximum; inactive = score below 0.9.

Experiment: CCTE_Shafer_MEA_acute_cross_correlation_area: CCTE's Neural Acute Assay for Area of Cross Correlation, Shafer Lab (AID 2284024);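 also: area under pooled inter-electrode spike cross-correlation near zero lag as percent change from own baseline; curves fitted for loss of cross-correlation area so actives lower synchrony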;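 as to outcome: rat primary cortical neuron networks on 48-well MEA at DIV 13 or 15 with 40 min exposure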
Procedure, shortened: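 Extracellular recordings from cultured rat cortical neurons measure network synchrony as cross-correlation area; each well's post-compound value (0.03-40 uM, 40 min) is compared with its own 40 min baseline to give percent change.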

| Structure (SMILES) | outcome | AC50 |
| --- | --- | --- |
| OCCCCO | inactive |  |
| N#Cc1cccnc1 | inactive |  |
| Cc1ccccc1OP(=O)(Oc1ccccc1C)Oc1ccccc1C | inactive |  |
| CCCCOC(=O)COC(=O)c1ccccc1C(=O)OCCCC |  | 0.0115 µM (active) |
| Cc1cc(C(F)(C(F)(F)F)C(F)(F)F)ccc1NC(=O)c1cccc(I)c1C(=O)NC(C)(C)CS(C)(=O)=O | inactive |  |
| CN(C)C(=S)S | inactive |  |
| Oc1ccc(Cc2ccc(O)cc2)cc1 |  | 0.00164 µM (active) |
| CC1(C)[C@H](C(=O)O[C@H](C#N)c2cccc(Oc3ccccc3)c2)[C@@H]1/C=C(\Cl)C(F)(F)F |  | 0.0359 µM (active) |
| CS(=O)(=O)c1ccc(C(=O)C2C(=O)CCCC2=O)c(Cl)c1COCC(F)(F)F | inactive |  |
| Oc1cc(Cl)c(Cl)cc1Cl | inactive |  |
| O=C(Cc1ccccc1)OCCc1ccccc1 | inactive |  |
| CC(C)(C)c1ccccc1O | inactive |  |
| Clc1cccc(Cl)c1Cl | inactive |  |
| CCCCCCCCCCCCc1cccc(S(=O)(=O)O)c1 | inactive |  |
| CC(C)[C@@H](Nc1ccc(C(F)(F)F)cc1Cl)C(=O)OC(C#N)c1cccc(Oc2ccccc2)c1 (stereo not given in full) |  | 0.534 µM (active) |

Experiment: CCTE_Shafer_MEA_acute_cross_correlation_HWHM: CCTE's Neural Acute Assay for Cross Correlation at Half Width at Half Maximum, Shafer Lab (AID 2284026);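 also: percent change per well from pre-dose baseline in spike cross-correlogram half width; hits are a decrease in cross-correlogram half width relative to DMSO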;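 as to outcome: spontaneous network firing of rat primary cortical neurons on multiwell microelectrode arrays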
Procedure, shortened: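 Percent change in cross-correlogram half width at half maximum, narrower meaning more synchrony, was derived per well from paired 40-min recordings before and during exposure to 0.03-40 uM compound in rat cortical cultures at 37 C.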

| Structure (SMILES) | outcome | AC50 |
| --- | --- | --- |
| OCCCCO | inactive |  |
| N#Cc1cccnc1 | inactive |  |
| Cc1ccccc1OP(=O)(Oc1ccccc1C)Oc1ccccc1C |  | 23.1 µM (active) |
| CCCCOC(=O)COC(=O)c1ccccc1C(=O)OCCCC | inactive |  |
| Cc1cc(C(F)(C(F)(F)F)C(F)(F)F)ccc1NC(=O)c1cccc(I)c1C(=O)NC(C)(C)CS(C)(=O)=O |  | 4.61 µM (active) |
| CN(C)C(=S)S | inactive |  |
| Oc1ccc(Cc2ccc(O)cc2)cc1 | inactive |  |
| CC1(C)[C@H](C(=O)O[C@H](C#N)c2cccc(Oc3ccccc3)c2)[C@@H]1/C=C(\Cl)C(F)(F)F |  | 23.7 µM (active) |
| CS(=O)(=O)c1ccc(C(=O)C2C(=O)CCCC2=O)c(Cl)c1COCC(F)(F)F | inactive |  |
| Oc1cc(Cl)c(Cl)cc1Cl |  | 30.2 µM (active) |
| O=C(Cc1ccccc1)OCCc1ccccc1 | inactive |  |
| CC(C)(C)c1ccccc1O |  | 20 µM (active) |
| Clc1cccc(Cl)c1Cl | inactive |  |
| CCCCCCCCCCCCc1cccc(S(=O)(=O)O)c1 | inactive |  |
| CC(C)[C@@H](Nc1ccc(C(F)(F)F)cc1Cl)C(=O)OC(C#N)c1cccc(Oc2ccccc2)c1 (stereo not given in full) | inactive |  |

Experiment: CCTE_Shafer_MEA_acute_synchrony_index: CCTE's Neural Acute Assay for Synchrony, Shafer Lab (AID 2284027);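 also: network synchrony index of spontaneous spiking in primary rat cortical neurons on MEAs; fitted for loss of signal so actives lower synchrony relative to DMSO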
Procedure, shortened: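 Acute exposure of rat primary cortical neurons (DIV 13 or 15) at 0.03-40 uM. Synchrony index, 40 min before vs after, as % change relative to DMSO control.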

| Structure (SMILES) | outcome | AC50 |
| --- | --- | --- |
| OCCCCO | inactive |  |
| N#Cc1cccnc1 | inactive |  |
| Cc1ccccc1OP(=O)(Oc1ccccc1C)Oc1ccccc1C |  | 28.1 µM (active) |
| CCCCOC(=O)COC(=O)c1ccccc1C(=O)OCCCC | inactive |  |
| Cc1cc(C(F)(C(F)(F)F)C(F)(F)F)ccc1NC(=O)c1cccc(I)c1C(=O)NC(C)(C)CS(C)(=O)=O |  | 5.74 µM (active) |
| CN(C)C(=S)S | inactive |  |
| Oc1ccc(Cc2ccc(O)cc2)cc1 | inactive |  |
| CC1(C)[C@H](C(=O)O[C@H](C#N)c2cccc(Oc3ccccc3)c2)[C@@H]1/C=C(\Cl)C(F)(F)F |  | 0.45 µM (active) |
| CS(=O)(=O)c1ccc(C(=O)C2C(=O)CCCC2=O)c(Cl)c1COCC(F)(F)F | inactive |  |
| Oc1cc(Cl)c(Cl)cc1Cl |  | 30.5 µM (active) |
| O=C(Cc1ccccc1)OCCc1ccccc1 | inactive |  |
| CC(C)(C)c1ccccc1O |  | 20 µM (active) |
| Clc1cccc(Cl)c1Cl | inactive |  |
| CCCCCCCCCCCCc1cccc(S(=O)(=O)O)c1 | inactive |  |
| CC(C)[C@@H](Nc1ccc(C(F)(F)F)cc1Cl)C(=O)OC(C#N)c1cccc(Oc2ccccc2)c1 (stereo not given in full) |  | 0.403 µM (active) |

Experiment: CCTE_Shafer_MEA_dev_per_burst_spike_percent: CCTE's Neural Network Formation Assay for Percent of Spikes in a Burst, Shafer Lab (AID 2284032);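 as to AC50: fitted as a decrease in burst spike percentage below DMSO baseline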
Procedure, shortened: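 Value is trapezoidal AUC over recordings on days 5, 7, 9 and 12 of the well-mean fraction of spikes falling in single-electrode bursts; rat cortical cultures exposed continuously from plating, treatment renewed DIV 5 and 9, fitted downward against DMSO.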

| Structure (SMILES) | AC50 | outcome |
| --- | --- | --- |
| Cc1ccccc1OP(=O)(Oc1ccccc1C)Oc1ccccc1C | 15 µM (active) |  |
| Cc1cc(C(F)(C(F)(F)F)C(F)(F)F)ccc1NC(=O)c1cccc(I)c1C(=O)NC(C)(C)CS(C)(=O)=O | 5.5 µM (active) |  |
| CC1(C)[C@H](C(=O)O[C@H](C#N)c2cccc(Oc3ccccc3)c2)[C@@H]1/C=C(\Cl)C(F)(F)F | 22.7 µM (active) |  |
| CS(=O)(=O)c1ccc(C(=O)C2C(=O)CCCC2=O)c(Cl)c1COCC(F)(F)F |  | inactive |
| CC(C)[C@@H](Nc1ccc(C(F)(F)F)cc1Cl)C(=O)OC(C#N)c1cccc(Oc2ccccc2)c1 (stereo not given in full) |  | inactive |
